Screening data: PubChem BioAssay, National Center for Advancing Translational Sciences (NCATS)
Most compounds without a hit are left out; they make up all but 2.1% or so of the library.
FUS yeast rescue = qHTS for Suppressors of FUS Proteinopathy: Primary screen using FUS-linked yeast assay; S. cerevisiae FUS-expressing, growth rescue, OD600, 24 h; Potency, µM (titrated, usually from 76.6 µM), actives largely listed as activators; hit rate 0.24% among 390,000; AID 1347120, 2019;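 further: plate controls were DMSO vehicle for no effect and reference control for full effect; nearly all actives have a fitted effect of over 55% in size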
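Steps: raffinose overnight preculture; dilution to OD 0.005 in 2% galactose minimal medium; compound addition (concentration series); 24hr at 30C, 99% humidity; absorbance read at 600 nm.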
TDP-43 yeast inh = qHTS of TDP-43 Inhibitors | hit rate 1.8% among 410,000 | Potency, µM (series often up to 46.1 µM), inactives show at the highest dose growth rescue (activation), most hits filed as activators | AID 652104, 2013 | TDP-43 expressing yeast growth rescue, BacTiter-Glo, 24 h; further: % of control where 0% means no effect; nearly all actives have a fitted effect of over 50% in size
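Cell-based yeast growth screen: TDP-43 expression induced in galactose, inoculum OD600=0.02 after raffinose pregrowth to mid-log. Read-out BacTiter-Glo luminescence at 24 hr, 30 deg C; inhibition of toxicity seen as signal increase.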
aSyn rescue = qHTS of alpha-syn Inhibitors; Yeast expressing alpha-synuclein, growth rescue, BacTiter-Glo, 24 h; hit rate 0.14% among 370,000; Potency, µM (top dose mostly 46.1 µM), inactives show at the top dose growth rescue (activation), hits mostly activators; further: % of control where 0% means no effect; nearly all actives have a fitted effect of over 65% in size
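Rescue of yeast growth: cells expressing toxic alpha-synuclein, induced in galactose at OD600 0.02, incubated with compound 24 h at 30 C. ATP luminescence quantified growth; inhibitors of toxicity appear as activators.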
Abeta yeast res = qHTS for compounds that reverse cellular toxicity of Amyloid beta (A-beta) peptide in yeast: Primary Screen. AID 1347071, 2019. hit rate 0.063% among 410,000. yeast expressing A-beta42, growth rescue, OD600, 48 h; response scale: 0% DMSO, 100% iron-clioquinol control. Potency, µM (series often up to 46.1 µM), most hits filed as activators; further: nearly all actives have a fitted effect of over 55% in size
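Growth rescue measured by 600 nm absorbance after 48 h yeast culture at 30 C with compound. Values normalized between DMSO and an equimolar ferric chloride plus clioquinol control.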
* marks the source's active call; other numbers are inactive results; i = inactive; ? = inconclusive; nt = not tested or not shown; [ ] = another dose, or the depositor's remark. The call rests on the fitted dose curve; in most records, active means well fitted curve in the direction sought with a large enough effect; inconclusive means small, poorly fitted or top-dose-only effect, or another doubt; inactive means no such curve, though single readings can be large; an effect the other way counts as inactive or inconclusive. Potency means the concentration at half of the fitted maximal effect.

SMILES | FUS yeast rescue | TDP-43 yeast inh | aSyn rescue | Abeta yeast res
CCOc1ccc2nc(N3CCN(C(=O)c4ccco4)CC3)sc2c1 | i | ? | nt | i
CN(C)S(=O)(=O)c1cccc(C(=O)N/N=C\c2ccc(-c3ccccn3)cc2)c1 | i | nt | nt | nt
Cc1sc2ccccc2[n+]1CCCCBr | nt | nt | -6% | nt
Fc1ccc2[nH]c3c(NCc4ccco4)ncnc3c2c1 | nt | nt | 4% | nt
CCN1CCOC(=O)C1CC(=O)Nc1cc(C)ccc1OC (stereo unspecified) | i | ? | nt | i
CCOC(=O)CSc1nnc2n(-c3ccccc3)c(=O)c3c4c(sc3n12)CC(C(C)(C)C)CC4 (stereo unspecified) | ? | 35µM* | nt | i
c1ccc(-n2nnnc2-c2cnc(-c3cccnc3)nc2-c2cccs2)cc1 | ? | 32µM* | 8% | i
CCOC(=O)c1c(NC(=O)COC(=O)c2ccc([N+](=O)[O-])cc2)sc(C(=O)N(C)C)c1C | i | 12% | 4% | ?
CC(C)COc1ccc(-c2nn(-c3ccccc3)cc2CO)cc1 | i | 28µM* | 4% | i
CO[C@H]1C[C@@H]2CC[C@@H](C)[C@@](O)(O2)C(=O)C(=O)N2CCCC[C@H]2C(=O)O[C@H]([C@H](C)C[C@@H]2CC[C@@H](O)[C@H](OC)C2)CC(=O)[C@H](C)/C=C(\C)[C@@H](O)[C@@H](OC)C(=O)[C@H](C)C[C@H](C)/C=C/C=C/C=C/1C | nt | nt | -73% | nt
COC(=O)[C@]12C[C@H](CC(=O)NCc3ccc(OC)c(OC)c3)C(=O)N(Cc3ccc(Cl)cc3Cl)C1=C[C@H](C(C)C)O[C@@H]2C1CC1 | 28µM* | nt | nt | nt
Nc1c(C(=O)c2ccc(Br)s2)oc2ccccc12 | i | 13µM* | 0% | i
CCCCOCCCNC(=O)C[C@@H]1C(=O)N2CCCC3=C2[C@@]1(C(=O)OC)CCCC3 | i | nt | nt | nt
CCn1cc2nc(SCc3cccc(C(F)(F)F)c3)n(Cc3ccc(C)cc3)c(=O)c2n1 | i | 8% | nt | i
COc1ccc2nc(N(Cc3cccnc3)C(=O)C3CCCCC3)sc2c1 | i | 6.3µM* | nt | i
O=C(OCc1ccccc1)N1CCN(/[N+]([O-])=N/Oc2ccc([N+](=O)[O-])cc2[N+](=O)[O-])CC1 | nt | nt | -59% | nt
C=CCN1c2ccccc2C(=O)C(C)S1(=O)=O (stereo unspecified) | i | 20% | 2% | i
C=CCn1c(C)cc(C(=O)CSc2nnc(NCc3ccccc3)s2)c1C | i | 11µM* | 2% | ?
Cc1ccccc1OCC(=O)NNC(=S)NC(=O)c1ccccc1[N+](=O)[O-] | i | 0% | 0% | i
Cn1c(Cc2ccccc2)nnc1SCc1cc(=O)n2ccsc2n1 | i | 20%[9.22 µM] | -3% | i
Cc1cc(C(=O)CSc2ncnc3ccccc23)c(C)n1C1CC1 | nt | 15% | 6% | i
CCN(N=O)c1ccc(/C=C/c2ccnc3ccccc23)cc1 | nt | nt | -13% | nt
CCn1nnnc1Sc1nc(C)nc2scc(-c3ccccc3)c12 | nt | nt | -6% | nt
Cc1cccc(Nc2ncnc3onc(-c4ccc(F)cc4)c23)c1C | ? | 14µM* | -1% | i
CCCCNc1c(-c2ccc(SC(C)CC)cc2)nc2cnccn12 (stereo unspecified) | 10µM* | -93% | -71% | i
SMILES | FUS yeast rescue | TDP-43 yeast inh | aSyn rescue | Abeta yeast res
CC(Cl)C(=O)N1CCC(C(=O)NC2CCCc3ccccc32)CC1 (stereo unspecified) | i | nt | nt | nt
Cc1cc(C)c(S(=O)(=O)NCCn2c(C)cc3ccccc32)c(C)c1 | ? | 35µM* | ? | 7.9µM*
Cc1ccc(CNC(=O)C2CCN(S(=O)(=O)c3ccc4c(c3)CCCN4C(=O)C3CCC3)CC2)cc1 | i | 3% | nt | i
N#CN=c1snc(-c2ccccc2Cl)n1-c1ccc(F)cc1 | nt | nt | 7% | nt
CCCC(=O)N1CCC[C@]2(CC[C@@H](CCC#N)O2)C1 | i | nt | nt | nt
COc1ccccc1NC(=O)CSc1ncn(-c2ccccc2)n1 | nt | 10µM* | 6% | i
CC1(C)Cc2ccccc2-c2nnc(SCc3ccc(C#N)cc3)n21 | i | 13µM* | 18% | i
CCOc1cccc(NC(=O)C2CC(=O)N(C)C(=Nc3cccc(OC)c3)S2)c1 (stereo unspecified) | ? | 35µM* | nt | i
CCn1c2ccccc2c2cc(NC(=O)COC(=O)c3cc(F)cc(F)c3)ccc21 | i | nt | nt | nt
CCc1ccc(NC(=O)CSc2nc3ccsc3c(=O)n2C(C)CC)cc1 (stereo unspecified) | i | 20% | nt | i
C=CCOn1c(C)c(C(C)=O)c2c3no[n+]([O-])c3ccc21 | i | 7.1µM* | 5% | i
COc1cccc(CN2C(=O)[C@@H]3Cc4c([nH]c5ccccc45)C(C)(C)N3C2=O)c1 | ? | nt | nt | 10µM*
COC(=O)[C@@]12CCCN1[C@H](c1ccc(-c3ccccc3)cc1)[C@H]1C(=O)N(C)C(=O)[C@H]12 | i | -1% | 9% | i
COc1ccc([N+](=O)[O-])cc1NC(=S)NC(C)=O | i | 4% | 2% | i
O=C(c1ccccc1I)N1CCC(Oc2cccnc2)CC1 | i | nt | nt | nt
Cc1cccc(NC(=O)C2CCCN(S(=O)(=O)c3c(C)noc3/C=C/N(C)C)C2)c1C (stereo unspecified) | ? | 20% | nt | i
CCCNC(=O)c1cc2c3ccccc3n(C)c2s1 | i | 14µM* | 0% | i
CN(C(=O)COc1cc(=O)n(C)c2ccccc12)c1ccc(Cl)cc1 | i | -2% | 1% | i
Cc1oc2c(c1C(=O)Nc1ccc(C(=O)O)cc1)CCCC2 | i | 13µM* | 17% | i
CCCc1nc(SCC(=O)N2CCCc3ccccc32)c2c(=O)n(C)c(=O)n(C)c2n1 | i | 35µM* | 13% | i
Cc1ccc(C)c(NC(=O)c2cnc(N3CCCC3)nc2C)c1 | i | 14µM* | nt | i
O=C(Oc1ccc(Cl)c2cccnc12)c1ccco1 | i | 32µM* | 11% | i
COC(=O)[C@]12C[C@H](CC(=O)N3CCN(C(=O)c4ccco4)CC3)C(=O)N(Cc3ccc(Cl)cc3Cl)C1=C[C@H](C(C)(C)C)O[C@@H]2C | 11µM* | nt | nt | nt
CCC(CC)c1nnc(NC(=O)c2c(C)nn(Cc3ccccc3Cl)c2C)s1 | 8.9µM* | ? | 7% | i
O=C(Oc1c(Cl)cc(Cl)c2cccnc12)c1cccc([N+](=O)[O-])c1 | i | 2µM* | ? | i
SMILES | FUS yeast rescue | TDP-43 yeast inh | aSyn rescue | Abeta yeast res
CC(=O)[C@H]1CC[C@H]2[C@@H]3CC=C4C[C@@H](O)CC[C@]4(C)[C@H]3CC[C@]12C | i | -4% | 12% | i
COc1cc(-c2cc3nc(NCc4cccs4)ccn3n2)cc(OC)c1OC | i | 35µM* | -22% | i
CC(=O)Oc1ccc(CN2C(=O)C(CCc3ccccc3)ON=C2c2cnccn2)cc1 (stereo unspecified) | i | 14µM* | 17% | i
COC(=O)c1sc(=S)sc1C(=O)OC | i | 13µM* | ? | i
C[N+]1=C(N)N[C@@]2(C=C3CCCCC3n3c(=O)n(-c4ccccc4)c(=O)n32)C1 (stereo partly specified) | i | nt | nt | nt
CN(C)c1ccc(N=Nc2ccc(S(=O)(=O)O)cc2)cc1 | nt | nt | -4% | nt
O=C1Cc2ccccc2C(=O)N1CCc1ccccc1 | i | 13µM* | 2% | i
